Laboratory results published in ChEMBL document CHEMBL1961873, “Compounds: GSK PKIS; Assays: Nanosyn kinase panel” (2012).
Values joined by “and” are separate entries in the source; they are usually repeats but may differ in a detail not shown here. Equal values may be shown once.

Tests used:
[1] = target: T1, Serine/threonine-protein kinase TBK1 (Homo sapiens) (UniProt Q9UHD2); details: at 1 µM;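 further: values are mean inhibition of TBK1, screened as part of the GSK published kinase inhibitor set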
T1 sequence (whole entry): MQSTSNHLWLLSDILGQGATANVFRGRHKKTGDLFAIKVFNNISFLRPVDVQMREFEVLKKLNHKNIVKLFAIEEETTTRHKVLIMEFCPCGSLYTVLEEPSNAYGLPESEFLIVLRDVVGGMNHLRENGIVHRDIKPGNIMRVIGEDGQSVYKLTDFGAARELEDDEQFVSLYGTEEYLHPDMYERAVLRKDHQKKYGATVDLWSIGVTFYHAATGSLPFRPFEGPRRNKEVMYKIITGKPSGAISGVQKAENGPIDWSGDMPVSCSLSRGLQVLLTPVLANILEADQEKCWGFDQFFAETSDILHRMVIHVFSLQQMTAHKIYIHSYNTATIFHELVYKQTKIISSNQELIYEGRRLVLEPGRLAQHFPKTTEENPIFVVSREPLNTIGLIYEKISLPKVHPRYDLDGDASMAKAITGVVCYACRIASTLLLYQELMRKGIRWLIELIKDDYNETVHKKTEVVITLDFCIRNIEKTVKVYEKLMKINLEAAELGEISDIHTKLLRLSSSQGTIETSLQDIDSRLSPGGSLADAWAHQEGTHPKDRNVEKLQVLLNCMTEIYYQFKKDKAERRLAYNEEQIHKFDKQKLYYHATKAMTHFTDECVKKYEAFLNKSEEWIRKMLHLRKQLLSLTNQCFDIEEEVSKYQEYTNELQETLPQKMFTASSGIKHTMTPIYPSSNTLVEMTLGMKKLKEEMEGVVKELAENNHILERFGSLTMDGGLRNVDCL

[2] = target: T2, Testis-specific serine/threonine-protein kinase 1 (Homo sapiens) (UniProt Q9BXA7); details: at 0.1 µM
T2 sequence (whole entry): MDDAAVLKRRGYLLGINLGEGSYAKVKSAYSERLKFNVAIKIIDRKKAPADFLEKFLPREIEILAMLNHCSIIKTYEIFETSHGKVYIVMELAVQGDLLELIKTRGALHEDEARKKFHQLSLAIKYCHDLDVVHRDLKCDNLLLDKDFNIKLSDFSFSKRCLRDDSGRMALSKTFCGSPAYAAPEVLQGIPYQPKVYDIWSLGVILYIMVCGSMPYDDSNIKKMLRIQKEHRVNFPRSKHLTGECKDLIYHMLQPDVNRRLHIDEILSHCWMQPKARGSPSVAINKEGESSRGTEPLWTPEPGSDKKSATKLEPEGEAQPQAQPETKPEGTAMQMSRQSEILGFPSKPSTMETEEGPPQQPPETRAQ

[3] = target: T2, Testis-specific serine/threonine-protein kinase 1 (Homo sapiens); details: at 1 µM
[4] = target: T3, Testis-specific serine/threonine-protein kinase 2 (Homo sapiens) (UniProt Q96PF2); details: at 0.1 µM
T3 sequence (whole entry): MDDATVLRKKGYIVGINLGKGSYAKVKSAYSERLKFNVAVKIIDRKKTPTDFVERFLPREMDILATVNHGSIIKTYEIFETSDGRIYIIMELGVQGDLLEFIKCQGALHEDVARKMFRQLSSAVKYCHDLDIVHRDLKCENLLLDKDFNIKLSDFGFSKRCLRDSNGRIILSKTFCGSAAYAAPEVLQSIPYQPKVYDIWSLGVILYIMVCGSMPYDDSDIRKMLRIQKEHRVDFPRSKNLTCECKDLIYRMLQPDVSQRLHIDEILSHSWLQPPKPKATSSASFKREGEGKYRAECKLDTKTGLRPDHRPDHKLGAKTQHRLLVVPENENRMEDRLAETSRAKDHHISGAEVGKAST

[5] = target: T3, Testis-specific serine/threonine-protein kinase 2 (Homo sapiens); details: at 1 µM
[6] = target: Casein kinase I isoform alpha (Homo sapiens) (UniProt P48729); details: at 0.1 µM
[7] = target: Casein kinase I isoform alpha (Homo sapiens) (UniProt P48729); details: at 1 µM
[8] = target: Casein kinase I isoform gamma-1 (Homo sapiens) (UniProt Q9HCP0); details: at 0.1 µM
[9] = target: Casein kinase I isoform gamma-1 (Homo sapiens) (UniProt Q9HCP0); details: at 1 µM
[10] = target: Casein kinase I isoform gamma-2 (Homo sapiens) (UniProt P78368); details: at 0.1 µM
[11] = target: Casein kinase I isoform gamma-2 (Homo sapiens) (UniProt P78368); details: at 1 µM
[12] = target: Casein kinase I isoform gamma-3 (Homo sapiens) (UniProt Q9Y6M4); details: at 0.1 µM
[13] = target: Casein kinase I isoform gamma-3 (Homo sapiens) (UniProt Q9Y6M4); details: at 1 µM
[14] = target: Cyclin-dependent kinase 1 (Homo sapiens) (UniProt P06493); details: at 0.1 µM
[15] = target: Cyclin-dependent kinase 1 (Homo sapiens) (UniProt P06493); details: at 1 µM
[16] = target: Cyclin-dependent kinase 2 (Homo sapiens) (UniProt P24941); details: at 0.1 µM
[17] = target: Cyclin-dependent kinase 2 (Homo sapiens) (UniProt P24941); details: at 1 µM
[18] = target: Cyclin-dependent kinase 2 (Homo sapiens) (UniProt P24941); details: at 0.1 µM; remark: listed apart in the source
[19] = target: Cyclin-dependent kinase 2 (Homo sapiens) (UniProt P24941); details: at 1 µM; remark: listed apart in the source
[20] = target: CDK3/Cyclin E (Homo sapiens) (UniProt P24864+Q00526); details: at 0.1 µM;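 further: reported percentages are mean inhibition values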
CDK3/Cyclin E (Homo sapiens), sequence (P24864 whole entry, looked up): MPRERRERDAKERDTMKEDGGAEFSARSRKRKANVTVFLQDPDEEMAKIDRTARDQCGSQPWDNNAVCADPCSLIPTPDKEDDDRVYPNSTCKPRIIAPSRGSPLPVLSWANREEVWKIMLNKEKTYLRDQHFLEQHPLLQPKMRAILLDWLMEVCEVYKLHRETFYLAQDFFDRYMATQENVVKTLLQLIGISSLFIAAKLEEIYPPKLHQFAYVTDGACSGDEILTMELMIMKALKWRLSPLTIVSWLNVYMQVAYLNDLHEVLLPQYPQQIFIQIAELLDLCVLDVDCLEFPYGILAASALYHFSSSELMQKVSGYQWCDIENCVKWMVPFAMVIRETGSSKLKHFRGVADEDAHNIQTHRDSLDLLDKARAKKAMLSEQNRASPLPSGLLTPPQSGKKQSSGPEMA
CDK3/Cyclin E (Homo sapiens), sequence (Q00526 whole entry, looked up): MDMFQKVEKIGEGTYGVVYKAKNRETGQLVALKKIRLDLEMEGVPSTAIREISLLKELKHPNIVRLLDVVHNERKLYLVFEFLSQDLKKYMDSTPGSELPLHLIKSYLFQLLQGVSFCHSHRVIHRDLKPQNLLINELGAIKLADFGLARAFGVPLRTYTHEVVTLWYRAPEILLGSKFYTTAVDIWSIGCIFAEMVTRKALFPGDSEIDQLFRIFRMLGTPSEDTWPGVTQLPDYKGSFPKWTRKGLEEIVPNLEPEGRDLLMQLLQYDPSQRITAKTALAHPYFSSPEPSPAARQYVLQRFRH

Casein kinase I isoform gamma-2 (Homo sapiens), sequence (P78368 whole entry, looked up, canonical isoform): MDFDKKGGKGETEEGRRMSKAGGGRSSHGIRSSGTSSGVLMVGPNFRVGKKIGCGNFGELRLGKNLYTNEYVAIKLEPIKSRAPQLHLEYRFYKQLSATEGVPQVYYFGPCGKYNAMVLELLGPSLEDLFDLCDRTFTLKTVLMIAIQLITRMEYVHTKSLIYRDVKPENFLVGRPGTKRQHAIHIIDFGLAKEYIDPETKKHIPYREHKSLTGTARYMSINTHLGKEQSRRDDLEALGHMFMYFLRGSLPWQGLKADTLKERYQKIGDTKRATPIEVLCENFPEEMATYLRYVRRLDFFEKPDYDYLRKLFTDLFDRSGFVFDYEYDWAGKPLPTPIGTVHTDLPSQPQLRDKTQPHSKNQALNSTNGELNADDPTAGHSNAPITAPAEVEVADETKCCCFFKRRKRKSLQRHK
Casein kinase I isoform gamma-3 (Homo sapiens), sequence (Q9Y6M4 whole entry, looked up, canonical isoform): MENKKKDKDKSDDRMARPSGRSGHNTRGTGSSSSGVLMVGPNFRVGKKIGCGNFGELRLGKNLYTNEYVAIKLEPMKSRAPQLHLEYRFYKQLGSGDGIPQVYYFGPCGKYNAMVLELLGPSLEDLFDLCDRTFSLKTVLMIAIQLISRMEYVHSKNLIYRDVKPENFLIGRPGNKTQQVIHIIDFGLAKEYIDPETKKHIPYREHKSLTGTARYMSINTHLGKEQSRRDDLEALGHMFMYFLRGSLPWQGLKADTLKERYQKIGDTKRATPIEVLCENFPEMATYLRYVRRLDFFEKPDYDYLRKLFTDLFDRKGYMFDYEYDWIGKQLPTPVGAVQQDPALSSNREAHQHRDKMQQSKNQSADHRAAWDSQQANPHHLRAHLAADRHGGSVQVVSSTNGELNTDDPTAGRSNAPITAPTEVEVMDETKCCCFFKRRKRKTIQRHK
Cyclin-dependent kinase 1 (Homo sapiens), sequence (P06493 whole entry, looked up): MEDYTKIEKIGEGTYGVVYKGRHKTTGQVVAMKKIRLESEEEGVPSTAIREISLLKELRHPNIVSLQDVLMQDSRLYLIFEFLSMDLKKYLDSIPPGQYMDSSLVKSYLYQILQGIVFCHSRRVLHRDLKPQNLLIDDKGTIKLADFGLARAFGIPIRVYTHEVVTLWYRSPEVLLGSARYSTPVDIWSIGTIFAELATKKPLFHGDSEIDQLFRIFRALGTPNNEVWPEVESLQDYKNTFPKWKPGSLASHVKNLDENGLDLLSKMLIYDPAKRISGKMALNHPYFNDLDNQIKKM
Casein kinase I isoform gamma-1 (Homo sapiens), sequence (Q9HCP0 whole entry, looked up, canonical isoform): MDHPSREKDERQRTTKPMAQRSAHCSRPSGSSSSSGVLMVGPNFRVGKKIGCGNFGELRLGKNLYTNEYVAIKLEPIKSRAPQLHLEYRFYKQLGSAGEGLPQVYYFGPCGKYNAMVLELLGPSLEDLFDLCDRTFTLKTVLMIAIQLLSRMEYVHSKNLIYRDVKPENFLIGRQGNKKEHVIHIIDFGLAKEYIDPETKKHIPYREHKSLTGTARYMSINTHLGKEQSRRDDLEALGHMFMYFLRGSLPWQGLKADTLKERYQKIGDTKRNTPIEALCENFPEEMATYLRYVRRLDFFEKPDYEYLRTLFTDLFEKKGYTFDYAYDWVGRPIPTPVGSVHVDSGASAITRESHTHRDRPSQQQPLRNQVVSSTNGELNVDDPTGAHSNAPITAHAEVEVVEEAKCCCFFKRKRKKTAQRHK
Casein kinase I isoform alpha (Homo sapiens), sequence (P48729 2-337 limits assumed): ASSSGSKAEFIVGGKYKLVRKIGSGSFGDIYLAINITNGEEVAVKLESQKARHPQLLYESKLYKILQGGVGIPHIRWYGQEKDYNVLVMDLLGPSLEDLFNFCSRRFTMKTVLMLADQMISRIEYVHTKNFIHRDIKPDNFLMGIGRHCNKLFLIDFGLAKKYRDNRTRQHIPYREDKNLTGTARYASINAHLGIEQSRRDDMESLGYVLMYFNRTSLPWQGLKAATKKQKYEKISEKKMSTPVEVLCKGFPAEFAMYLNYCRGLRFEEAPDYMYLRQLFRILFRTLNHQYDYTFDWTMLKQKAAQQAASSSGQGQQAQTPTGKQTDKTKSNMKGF

Compound | inhibition [1] | inhibition [2] | inhibition [3] | inhibition [4] | inhibition [5] | inhibition [6] | inhibition [7] | inhibition [8] | inhibition [9] | inhibition [10] | inhibition [11] | inhibition [12] | inhibition [13] | inhibition [14] | inhibition [15] | inhibition [16] | inhibition [17] | inhibition [18] | inhibition [19] | inhibition [20]
Nc1nccc(-c2c(-c3ccc(F)cc3)ncn2C2CCNCC2)n1 | -0.8% and 3.12% | -0.43% and -0.33% | -1.08% and -1.15% | -2.53% and 0.42% | -0.67% and -0.42% | 61.4% and 67% | 85% and 86.4% | -1.9% and 1.36% | 8.77% and 13.7% | -1.89% and 0.78% | 1.81% and 6.64% | -1.77% and 1.52% | 15.6% and 20.3% | 0.24% and 0.46% | 2.44% and 1.3% | 4.08% and 1.21% | -7.29% and 6.19% | -1.76% and 0.82% | -0.76% and 1.53% | -0.31% and 0.39%
COc1ccccc1-c1cc(/C=C2\C(=O)Nc3ncc(Br)cc32)cc(Br)c1O | 6.07% | 4.24% | 6.09% | 2.5% | 1.91% | 2.91% | 5.66% | 5.05% | 5.44% | 3.14% | 6.34% | 4.08% | 3.37% | 3.53% | 5.31% | 2.84% | -1.47% | 7.89% | 9.34% | 5.76%
CNC(=O)c1ncccc1Nc1nc(Nc2cc3c(cc2OC)CCCN3C(=O)CN(C)C)nc2[nH]ccc12 | 26.1% | 85.5% | 93.9% | 31% | 73.2% | 1.15% | 6.71% | 4.96% | 8.09% | 2.28% | 5.64% | 2.52% | 6.23% | 1.79% | 5.38% | 2.38% | 9.91% | 7.73% | 9.82% | 3.92%
CNC(=O)c1cncc(/C=C/c2ccccc2C)c1 | 6.39% | 4.49% | 5.13% | 3.39% | 2.6% | 1.22% | 5.05% | 2.73% | 3.62% | 2.46% | 2.72% | 2.23% | 3.55% | 1.72% | 7.81% | 1.87% | 11% | 12% | 16.4% | 7.08%
COc1cc2c(cc1Nc1nc(Nc3cccc(F)c3C(N)=O)c3cc[nH]c3n1)N(C(=O)CN1CCN(C(C)C)CC1)CC2 | 3.05% | 5.1% | 31.9% | 2.49% | 12.4% | 1.84% | 11.4% | 2.53% | 5.76% | 2.46% | 5.31% | 3.51% | 7.32% | 2.14% | 0.55% | 3.46% | 1.57% | 0.67% | 0.45% | -1.81%
CC1=C(C(=O)Nc2ccc3[nH]nc(C)c3c2)C(c2ccc(C(F)(F)F)cc2)CC(=O)N1 (stereo not given) | 3.52% | 1.88% | 0.25% | 1.4% | -4.29% | 2.09% | 3.07% | 1.96% | 3.62% | 1.19% | 3.14% | 2.16% | 2.2% | 1.96% | 6.87% | 2.54% | 6.05% | 2.66% | 6.67% | 0.4%
Nc1ncnc2occ(-c3ccc(NC(=O)Nc4cc(C(F)(F)F)ccc4F)cc3)c12 | 6.12% and 3.01% | 0.74% and -0.54% | -2.13% and 0.25% | 0.34% and -1.88% | -2.39% and -1.51% | -0.66% and -1.83% | 4.18% and -1.62% | 1.37% and -1.43% | 5.11% and 0.87% | 0.83% and -2.39% | 4.53% and -0.27% | 0.69% and 0.19% | 6.26% and 0.91% | 2.66% and 1.33% | 11.4% and 4.55% | 2.5% and 0.72% | 13.5% and 5.32% | 2.09% and 0.45% | 15.5% and 5.95% | 1.13% and 2.46%
CCS(=O)(=O)c1ccc(OC)c(Nc2ncc(-c3cccc(C(C)=O)c3)o2)c1 | 5.54% | 2.02% | 5.38% | 3.72% | 1.57% | 0.47% | 2.36% | 2.26% | 2.79% | 2.75% | 1.92% | 1.93% | 1.37% | 0.64% | 1.52% | 1.87% | 6.76% | 3.84% | 8.73% | 0.35%
CC(C)c1ccc(-c2cc(-c3c[nH]nc3-c3ccccn3)ccn2)cc1 | -0.11% | 0.45% | 0.81% | -0.82% | -1.06% | 3.57% | 9.88% | 0.64% | 2.41% | 0.19% | 1.17% | -0.24% | 3.43% | -0.07% | 2.01% | 1.87% | -0.02% | 1.12% | 1.4% | -1.25%
COC(=O)Nc1nc2cc(Oc3ccc(NC(=O)Nc4ccccc4)cc3)ccc2[nH]1 | 2.25% | 3.86% | 4.03% | 2.21% | 4.11% | 0.93% | 2.7% | 2.12% | 2.12% | 2.17% | 1.9% | 0.58% | 1.63% | 1.24% | 1.72% | 1.21% | 0.35% | 1.69% | 3.15% | 2.16%
CCCNc1cccc(-n2ncc3c(N/N=C/c4ccncc4)ncnc32)c1 | 20.2% | 1.42% | 6.17% | 0.21% | 3.17% | 0.14% | 1.89% | 0.84% | 1.57% | 1.79% | 1.01% | 1.29% | 0.9% | 2.68% | 22.5% | 7.1% | 42.1% | 1.17% | 9.16% | 0.47%
CN1CCC(n2cnc(-c3ccc(F)cc3)c2-c2ccnc(NCCO)n2)CC1 | 7.57% | 4.44% | 6.56% | 3.07% | 4.33% | 37% | 73.4% | 4.15% | 8.74% | 2.94% | 5.84% | 4.27% | 10.2% | 0.37% | 1.31% | 1.69% | -0.92% | 4.05% | 4.55% | 1.13%
CN(c1ccc(NC(=O)NCCN2CCOCC2)cc1)c1ccnc(Nc2ccc(CS(C)(=O)=O)cc2)n1 | 4.49% | 4.48% | 5.87% | 4.78% | 3.15% | 1.71% | 2.52% | 2.63% | 3.24% | 3.34% | 1.47% | 2.29% | 2.32% | -0.38% | 2.55% | 1.15% | 11.3% | 3.19% | 4.7% | 0.76%
